{"source": "the supplement of paper PMC3334620", "note": "In all, about 33,000 sequences were measured (“E-score (-0.5 to 0.5)”: median about -0.056, highest 2% from about 0.38 on). Only a selection was taken, and the highest values are over-represented in it overall.", "data": [{"target": "Stb4 (UniProt P50104)", "sequence (P50104 whole entry, the tested form may be a part)": "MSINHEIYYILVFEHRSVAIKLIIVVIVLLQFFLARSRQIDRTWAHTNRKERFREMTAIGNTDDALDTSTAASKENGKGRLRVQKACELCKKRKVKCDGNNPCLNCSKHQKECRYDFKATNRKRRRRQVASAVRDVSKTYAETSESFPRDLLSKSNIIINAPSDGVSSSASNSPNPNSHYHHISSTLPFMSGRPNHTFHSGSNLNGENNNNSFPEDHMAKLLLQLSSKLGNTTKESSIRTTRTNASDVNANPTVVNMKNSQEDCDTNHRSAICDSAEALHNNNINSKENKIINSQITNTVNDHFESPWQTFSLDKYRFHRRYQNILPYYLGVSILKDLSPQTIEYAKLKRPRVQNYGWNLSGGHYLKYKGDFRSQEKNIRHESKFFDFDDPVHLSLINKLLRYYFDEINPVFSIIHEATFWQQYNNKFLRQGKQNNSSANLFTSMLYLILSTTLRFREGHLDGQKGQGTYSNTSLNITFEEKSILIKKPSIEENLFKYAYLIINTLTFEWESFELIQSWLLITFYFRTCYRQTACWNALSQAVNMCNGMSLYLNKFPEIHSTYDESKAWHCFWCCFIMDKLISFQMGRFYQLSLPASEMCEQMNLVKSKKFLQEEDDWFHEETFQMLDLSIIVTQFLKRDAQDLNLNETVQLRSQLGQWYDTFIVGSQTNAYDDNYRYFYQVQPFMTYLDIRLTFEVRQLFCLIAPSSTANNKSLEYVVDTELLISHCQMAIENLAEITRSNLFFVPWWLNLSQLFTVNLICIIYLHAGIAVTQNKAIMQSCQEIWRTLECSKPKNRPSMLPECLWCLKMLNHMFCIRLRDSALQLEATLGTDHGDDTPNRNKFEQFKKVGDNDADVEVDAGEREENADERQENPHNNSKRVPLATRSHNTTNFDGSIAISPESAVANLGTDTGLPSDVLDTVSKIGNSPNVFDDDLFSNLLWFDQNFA", "test": "PBM E-score (8-mer binding enrichment) (E-score (-0.5 to 0.5)); higher = stronger / more preferred TF binding", "details": "protein concentration: 200 nM; construct: GST-DNA-binding domain", "method": "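Universal 'all 10-mer' protein binding microarrays (Agilent AMADID 015681) probed with GST-tagged S. cerevisiae TFs (full-length or DBD) made by in vitro transcription/translation (PURExpress), about 100-200 nM. Bound TF was detected with fluorescent anti-GST. Each ungapped 8-mer (which stands for itself and its reverse complement) is scored by the PBM enrichment score (E-score), a modified Wilcoxon-Mann-Whitney statistic from -0.5 to +0.5, computed with the Universal PBM Analysis Suite. Scale: above 0.35 generally sequence-specific binding.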", "values": [{"sequence": "AGTATCCC", "PBM E-score": -0.0361}, {"sequence": "CGTCTGAG", "PBM E-score": -0.171}, {"sequence": "AAATCATG", "PBM E-score": -0.27}, {"sequence": "CTCGGGTC", "PBM E-score": 0.434}, {"sequence": "AATCTCGG", "PBM E-score": 0.434}, {"sequence": "CACTTCCA", "PBM E-score": -0.0868}, {"sequence": "AAACTCGG", "PBM E-score": 0.419}, {"sequence": "CATCCAAA", "PBM E-score": -0.2}, {"sequence": "CCCTTCGC", "PBM E-score": -0.135}, {"sequence": "AGTCACTG", "PBM E-score": -0.274}, {"sequence": "ATCGGAAG", "PBM E-score": 0.433}, {"sequence": "ACTCGGGG", "PBM E-score": 0.286}, {"sequence": "AAACTCGT", "PBM E-score": -0.228}, {"sequence": "ATTCTCGG", "PBM E-score": 0.425}, {"sequence": "GCGGATAA", "PBM E-score": 0.403}, {"sequence": "TGGCTAAA", "PBM E-score": 0.0298}, {"sequence": "GACTCGGA", "PBM E-score": 0.451}, {"sequence": "CGGTCGGC", "PBM E-score": 0.318}, {"sequence": "ACAACCTC", "PBM E-score": -0.114}, {"sequence": "GTTCCCGA", "PBM E-score": 0.419}, {"sequence": "CAGGCCAA", "PBM E-score": -0.0749}, {"sequence": "AATCCTTA", "PBM E-score": -0.0563}, {"sequence": "AACTAACT", "PBM E-score": 0.0909}, {"sequence": "CGGGCCCG", "PBM E-score": 0.419}, {"sequence": "CACTTGAG", "PBM E-score": -0.265}, {"sequence": "GCTCGGAA", "PBM E-score": 0.482}, {"sequence": "CCCGGAGC", "PBM E-score": 0.32}, {"sequence": "AACCGAGG", "PBM E-score": 0.355}, {"sequence": "CCCGAGCG", "PBM E-score": 0.43}, {"sequence": "GGGGTATA", "PBM E-score": 0.06}, {"sequence": "CCTTCGCA", "PBM E-score": -0.236}, {"sequence": "GCGAGTGA", "PBM E-score": -0.0567}, {"sequence": "AAATTCGC", "PBM E-score": 0.0337}, {"sequence": "ACCGGGAA", "PBM E-score": 0.335}, {"sequence": "AAGCCAAG", "PBM E-score": -0.0879}, {"sequence": "CGTCTTGC", "PBM E-score": 0.125}, {"sequence": "CACCGGAC", "PBM E-score": 0.215}, {"sequence": "ACCCGGGC", "PBM E-score": 0.326}, {"sequence": "GGTAGACC", "PBM E-score": 0.143}, {"sequence": "AATATCCG", "PBM E-score": 0.452}, {"sequence": "ATTTTCCG", "PBM E-score": 0.424}, {"sequence": "CCTTCGAA", "PBM E-score": -0.117}, {"sequence": "GATCCGCC", "PBM E-score": 0.273}, {"sequence": "TATCCGAA", "PBM E-score": 0.493}, {"sequence": "ACATCCGG", "PBM E-score": 0.447}, {"sequence": "ACCCGAAA", "PBM E-score": 0.435}, {"sequence": "CACCGAGA", "PBM E-score": 0.222}, {"sequence": "CGCCGAAC", "PBM E-score": 0.366}, {"sequence": "GCACCCCA", "PBM E-score": -0.0865}, {"sequence": "CACGGAAA", "PBM E-score": 0.352}, {"sequence": "GCAAAAAC", "PBM E-score": -0.0252}, {"sequence": "TAAGCCGA", "PBM E-score": 0.392}, {"sequence": "GCACCCGA", "PBM E-score": 0.434}, {"sequence": "GTAACGGA", "PBM E-score": 0.281}, {"sequence": "CCTTCGGC", "PBM E-score": 0.335}, {"sequence": "ACGTTTTC", "PBM E-score": 0.0722}, {"sequence": "AACAATGT", "PBM E-score": -0.0925}, {"sequence": "AGCCGGAG", "PBM E-score": 0.379}, {"sequence": "CCGAGCAC", "PBM E-score": 0.413}, {"sequence": "AAATTCGT", "PBM E-score": 0.117}, {"sequence": "AAAAATCG", "PBM E-score": 0.0452}, {"sequence": "CTTCGGCC", "PBM E-score": 0.218}, {"sequence": "GCCCGAAA", "PBM E-score": 0.276}, {"sequence": "ACGAGTAC", "PBM E-score": -0.106}, {"sequence": "GACCCATC", "PBM E-score": 0.0784}, {"sequence": "GCTCAGAC", "PBM E-score": -0.19}, {"sequence": "ATTAGAAT", "PBM E-score": -0.0347}, {"sequence": "ACCGGTTC", "PBM E-score": 0.216}, {"sequence": "GGCAGGCA", "PBM E-score": 0.0342}, {"sequence": "CATCTGTC", "PBM E-score": 0.0312}, {"sequence": "AGCATCCT", "PBM E-score": 0.0794}, {"sequence": "GCTTCCTA", "PBM E-score": -0.0701}, {"sequence": "CCCTATAC", "PBM E-score": -0.154}, {"sequence": "CGAAAACA", "PBM E-score": 0.123}, {"sequence": "AGTCGGAT", "PBM E-score": 0.429}, {"sequence": "AGTTCGGC", "PBM E-score": 0.357}, {"sequence": "AGGTTGGC", "PBM E-score": -0.205}, {"sequence": "ATCGGTAA", "PBM E-score": 0.336}, {"sequence": "GATCGGGA", "PBM E-score": 0.359}, {"sequence": "GCTCGTAC", "PBM E-score": -0.0377}, {"sequence": "GAAACAGA", "PBM E-score": -0.0644}, {"sequence": "CATCCGAG", "PBM E-score": 0.481}, {"sequence": "CGATTCTC", "PBM E-score": 0.0534}, {"sequence": "CCTTTTCC", "PBM E-score": 0.0594}, {"sequence": "AGCCCGAA", "PBM E-score": 0.264}, {"sequence": "ATATCCAA", "PBM E-score": 0.0444}, {"sequence": "CCTTTCAA", "PBM E-score": -0.112}, {"sequence": "AGCTGATA", "PBM E-score": -0.047}, {"sequence": "ATCCGGGA", "PBM E-score": 0.368}, {"sequence": "GTCCGAAA", "PBM E-score": 0.337}, {"sequence": "CTTATCGA", "PBM E-score": -0.105}, {"sequence": "GCGGATGA", "PBM E-score": 0.304}, {"sequence": "CATCCGAA", "PBM E-score": 0.476}, {"sequence": "AGCATACT", "PBM E-score": -0.166}, {"sequence": "CGGAGCCG", "PBM E-score": 0.352}, {"sequence": "TCCGAGAA", "PBM E-score": 0.455}, {"sequence": "CACCGAAG", "PBM E-score": 0.228}, {"sequence": "CTAGATAC", "PBM E-score": 0.0146}, {"sequence": "AGATAGTG", "PBM E-score": -0.0913}, {"sequence": "ACGAGCTA", "PBM E-score": -0.221}, {"sequence": "CGATCATC", "PBM E-score": 0.0839}, {"sequence": "CCGAACCA", "PBM E-score": 0.356}, {"sequence": "CCGGTCCG", "PBM E-score": 0.389}, {"sequence": "TCAGATAA", "PBM E-score": -0.0704}, {"sequence": "ACTGGTGA", "PBM E-score": -0.226}, {"sequence": "ATTGGTAA", "PBM E-score": -0.137}, {"sequence": "ACGATCCA", "PBM E-score": -0.0732}, {"sequence": "AATCAATC", "PBM E-score": 0.055}, {"sequence": "GGTTCCAA", "PBM E-score": 0.196}, {"sequence": "GCCCTGCC", "PBM E-score": 0.0895}, {"sequence": "AATCTAAG", "PBM E-score": -0.107}]}]}
